AddAB inh = less growth of phage-infected E. coli with AddAB; 330,000 compounds, 0.29% hits; E. coli expressing H. pylori AddAB, absorbance growth; AID 435030; inhibition, % at 11.9 µM; in the data active = inhibition above about 12%
E coli growth-1 = blocks Escherichia coli growth | OD600, 23 h; active compounds read low | OD600 absorbance (concentration not given with the values) | 330,000 compounds, 0.21% hits;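 active = OD600 absorbance below the run mean of sample wells minus 3.6 SD, in any replicate, cut at about 0.56 in these data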
E coli growth-2 = counter-screen for AddAB inhibitors: E. coli growth inhibition. E. coli V3065 growth, OD600 absorbance, 18 h. inhibition, % at 11.9 µM. 330,000 compounds, 0.27% hits. AID 449728;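 active = inhibition above the campaign's mean inhibition across all tested compounds plus 3 SD, cut at about 9.9% in these data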;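 also: uninfected addAB+ strain grown without phage in ampicillin broth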
phage Ecoli inh = E. coli growth loss with phage present. growth absorbance. inhibition, % at 11.9 µM. 360,000 compounds, 0.26% hits; in the data active = inhibition above about 11%
Tat transport = E. coli Tat transport inhibition | E. coli MC4100 TorA-mCherry Tat export, fluorescence | inhibition, % at 10 µM | 340,000 compounds, 0.036% hits | AID 488895;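 active = mean replicate inhibition at least 50% and at least half of replicates individually reaching 50%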;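 also: exported cargo escapes ClpAP degradation while cytoplasmic cargo is degraded and loses fluorescence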
AddAB conf = confirmation screen: growth loss of phage-infected E. coli expressing H. pylori AddAB. shares compounds with AddAB inh. E. coli V3065 expressing H. pylori AddAB, T4 phage, OD; T4 phage with gene 2 nonsense mutations. 880 compounds, 64% hits. inhibition, % at 11.9 µM;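 active = mean inhibition above a set limit taken from the earlier primary screen, cut at about 13% in these data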;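 also: higher means less bacterial growth since AddAB block lets phage replicate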
RecBCD counter = AddAB counter-screen: growth loss of RecBCD+ E. coli infected with mutant T4 phage. shares compounds with AddAB inh. E. coli V66 + mutant T4 phage, OD growth. inhibition, % at 11.9 µM. 880 compounds, 73% hits. AID 488955;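 active = mean inhibition above the mean of solvent-only control wells plus 3 SD, cut at about 4% in these data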;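 also: optical density read after an 18 h incubation at 37 °C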
bact viab count = reduces bacterial viability, AddAB inhibitor counter-screen | shares compounds with AddAB inh | absorbance (AddAB counterscreen) | inhibition, % at 11.9 µM | 880 compounds, 35% hits | AID 488956; in the data active = inhibition above about 25%
Large screens that a line does not name were inactive (follow-up assays come after a bar, where shown). Hits are enriched below; roughly 0.5% of the tested compounds scored in any of these assays.

CCOC(=O)c1ccc(NC(=O)CSc2ccc(-c3cccnc3)nn2)cc1	AddAB inh 16 (no result: E coli growth-1) | AddAB conf inactive | RecBCD counter 4.1 | bact viab count inactive
COc1ccc(C2=CC(=O)CC(c3ccc(OC)cc3)C2)cc1 (stereo not drawn)	AddAB inh 15.8, E coli growth-2 10.4 (no result: E coli growth-1) | AddAB conf inactive | RecBCD counter inactive | bact viab count inactive
COc1ccc(C2CC(=O)C=C(c3ccccc3C(F)(F)F)C2)cc1 (stereo not drawn)	none (no result: AddAB inh, E coli growth-2, phage Ecoli inh, Tat transport)
COc1cc2c(cc1OC)-c1nnc(C)n1C1(CCCC1)C2	AddAB inh 24.1, E coli growth-2 11.5 | AddAB conf inactive | RecBCD counter inactive | bact viab count inactive
Cc1ccc(C(NC(=O)C(C)C)c2cc([N+](=O)[O-])c3cccnc3c2O)cc1 (stereo not drawn)	none
COc1ccc2c(CC(=O)OCC(=O)Nc3cccc(S(N)(=O)=O)c3)coc2c1	AddAB inh 97, E coli growth-2 96 | AddAB conf inactive | RecBCD counter inactive | bact viab count inactive
COc1c(N2CCN[C@H](C)C2)c(F)cc2c(=O)c(C(=O)O)cn(C3CC3)c12	AddAB inh 102, E coli growth-2 103 (no result: E coli growth-1, phage Ecoli inh, Tat transport) | AddAB conf 100 | RecBCD counter 100 | bact viab count 101
COC(=O)C1=C(C)N(CC2CC2)C(=NCCN2CCOCC2)NC1c1ccccc1 (stereo not drawn)	none (no result: AddAB inh, E coli growth-2, phage Ecoli inh, Tat transport)
CCOc1ccc(NC(=O)CCC(=O)N2CCSc3ccccc32)cc1	AddAB inh 19 | AddAB conf inactive | RecBCD counter inactive | bact viab count inactive
CN/S(=N\S(=O)(=O)c1ccccc1)c1ccc(C)cc1 (stereo not drawn)	none (no result: AddAB inh, E coli growth-2, phage Ecoli inh, Tat transport)
CCCC(=O)NC(Nc1ccc(S(=O)(=O)Nc2cc(C)on2)cc1)(C(F)(F)F)C(F)(F)F	AddAB inh 16 | AddAB conf inactive | RecBCD counter inactive | bact viab count inactive
Cc1cc2ccccn2c1C(=O)c1cccc([N+](=O)[O-])c1	none
CC[n+]1c(/C=C/N(C)c2ccccc2)n(-c2ccccc2)c2ccc(-c3nc4ccccc4s3)cc21	AddAB inh 17.9, E coli growth-1 0.379, E coli growth-2 35.1 (no result: phage Ecoli inh) | AddAB conf 51.6 | RecBCD counter 6.7 | bact viab count inactive
CC1OC2(C)OC(=N)C1(C#N)C(C#N)(C#N)C2c1ccccc1 (stereo not drawn)	AddAB inh 37, E coli growth-2 23 | AddAB conf inactive | RecBCD counter inactive | bact viab count inactive
CCC1OC(=O)C(C)C(OC2C[C@@](C)(OC)C(O)C(C)O2)C(C)C(OC2OC(C)CC(N(C)C)C2O)[C@](C)(O)CC(C)C(=NOCOCCOC)C(C)C(O)[C@]1(C)O (stereo partly drawn)	none (no result: AddAB inh, E coli growth-2, phage Ecoli inh, Tat transport)
Cc1ccccc1NC(=O)C(=O)NN=Cc1cccc(Br)c1	none (no result: AddAB inh, E coli growth-2, phage Ecoli inh, Tat transport)
O=C1C(Nc2ccccc2)=C/C(=N/S(=O)(=O)c2cccs2)c2ccccc21	AddAB inh 17 (no result: E coli growth-1, phage Ecoli inh) | AddAB conf inactive | RecBCD counter 4.7 | bact viab count inactive
Oc1ccc(CC2CNCCN2CC2(c3ccccc3)CC2)cc1 (stereo not drawn)	none (no result: AddAB inh, E coli growth-2, phage Ecoli inh, Tat transport)
CC(C)c1ccccc1NC(=S)NCc1nc2ccccc2[nH]1	none
O=C(NC(=S)NNC(=O)c1ccccc1O)c1cccs1	AddAB inh 13 | AddAB conf 22 | RecBCD counter 20 | bact viab count inactive
CC1COC(=O)C(CC(=O)OC(C)(C)C)CC=CCC(CC(=O)NCCO)C(=O)N1 (stereo not drawn)	none (no result: AddAB inh, E coli growth-2, phage Ecoli inh, Tat transport)
Cc1ccc(S(=O)(=O)Nc2ccc(S(=O)(=O)Nc3nccs3)cc2)c([N+](=O)[O-])c1	AddAB inh 16 | AddAB conf inactive | RecBCD counter 4.1 | bact viab count inactive
CCCCCCn1cc(C(=O)O)c(=O)c2cc(F)c(N3CCN(C)CC3)cc21	none (no result: phage Ecoli inh)
O=C(NC(=S)NNC(=O)c1ccccc1O)c1ccccc1	AddAB inh 13, E coli growth-2 10, Tat transport inconclusive | AddAB conf inactive | RecBCD counter 17 | bact viab count inactive
Nc1nc(N)c2cc([N+](=O)[O-])ccc2n1	none (no result: AddAB inh, E coli growth-2)
Cc1noc(NS(=O)(=O)c2ccc(NC(=O)C(F)(F)F)cc2)c1C	AddAB inh 15 | AddAB conf inactive | RecBCD counter inactive | bact viab count inactive
Oc1ccc(C(Cc2ccc3ccccc3n2)=NNc2ccccc2)c(O)c1	none (no result: AddAB inh, E coli growth-2, phage Ecoli inh, Tat transport)
Cc1cc(C)c2c(NC(N)=S)n[nH]c2n1	none
O=C(NC(=S)NNC(=O)c1ccccc1O)c1ccc(F)cc1	AddAB inh 13, E coli growth-2 16 | AddAB conf 15 | RecBCD counter 18 | bact viab count inactive
CC1C(C#N)=C(N)OC2=C1C(=O)CC(c1ccccc1)C2 (stereo not drawn)	AddAB inh 97, E coli growth-2 73 | AddAB conf inactive | RecBCD counter inactive | bact viab count inactive
CCn1cc(C(=O)NCc2ccc3c(c2)OCO3)c(=O)c2cc(F)c(N3CCN(C(=O)c4ccco4)CC3)cc21	AddAB inh 97, E coli growth-1 0.052, E coli growth-2 91 | AddAB conf 99 | RecBCD counter 10 | bact viab count 98
COc1cc(-c2cc(=O)c3c(O)c(OC)c(OC)c(O)c3o2)ccc1O	none
CN=c1c([N+](=O)[O-])nn(-c2ccc3c(c2)OCCO3)n1O	AddAB inh 21, E coli growth-2 19 | AddAB conf 31 | RecBCD counter 9.9 | bact viab count 31
COC(=O)NN=Cc1cc(C)n(-c2ccccc2)c1C	none (no result: AddAB inh, E coli growth-2, phage Ecoli inh, Tat transport)
CC(=O)Nc1ccc(C)cc1	none
O=C(COc1ccc([N+](=O)[O-])cc1)NNC(=S)NC(=O)c1ccc(Br)cc1	AddAB inh 98.2, E coli growth-2 95.8 | AddAB conf inactive | RecBCD counter inactive | bact viab count inactive
CC(=O)c1c(C)n([O-])c2ccc(C)cc2[n+]1=O	AddAB inh 23, E coli growth-1 0.43, E coli growth-2 24 | AddAB conf 68 | RecBCD counter 8.3 | bact viab count 53
O=C(C=Cc1ccc(F)cc1)NC(Cc1c[nH]c2ccccc12)C(=O)O (stereo not drawn)	none (no result: AddAB inh, E coli growth-2, phage Ecoli inh, Tat transport)
O=Cc1ccc(OCc2cccc(C(F)(F)F)c2)cc1O	AddAB inh 13, E coli growth-2 12 | AddAB conf inactive | RecBCD counter 9.5 | bact viab count inactive
CC1CN(C(C)CO)C(=O)c2cccc(NC(=O)c3ccncc3)c2OC1CN(C)C(=O)Nc1ccc2c(c1)OCO2 (stereo not drawn)	none (no result: AddAB inh, E coli growth-2, phage Ecoli inh, Tat transport)
Cc1cc(C(=O)N/N=C/c2ccc([N+](=O)[O-])o2)c(C)o1	AddAB inh 13 (no result: E coli growth-1) | AddAB conf 98 | RecBCD counter 7.9 | bact viab count inactive

Screens from PubChem BioAssay.
